# Mtb BioA inh: M. tuberculosis BioA enzyme inhibitors, primary screen, biochemical, plate reader, single point, HTS; 7,8-diaminopelargonic acid synthase BioA (Mycobacterium tuberculosis); purified M. tuberculosis BioA enzyme; inhibition, % at 9.99 µM; 0.096% of 360,000 active; AID 602481, 2012; in the data active = inhibition above about 40%
# PrP 5UTR inh: inhibition of PrP 5' UTR reporter expression; cell-based PrP 5' UTR mRNA reporter, plate reader; inhibition, % (no concentration beside the values); 0.35% of 340,000 active; AID 488862, 2010; in the data active = inhibition above about 52%; also: 0 = median of the neutral control wells
# Yp Topo-I inh: Yersinia pestis topoisomerase I inhibitors, primary screen, biochemical, cleavage product accumulation, plate reader, single point | Y. pestis Topo-I cleavage product accumulation | activity, % at 10 µM | 0.064% of 360,000 active; in the data active = activity above about 50%, passing the limit was not always enough
# TcdB inh: TcdB glycohydrolase inhibitors, primary screen, biochemical, single point, plate reader | AID 652162, 2013 | Toxin B (Clostridioides difficile), P18177 | inhibition, % at 9.99 µM | 0.24% of 350,000 active | TcdB glycohydrolase enzymatic assay; in the data active = inhibition above about 10%
# Target sequence (P18177 whole entry, looked up): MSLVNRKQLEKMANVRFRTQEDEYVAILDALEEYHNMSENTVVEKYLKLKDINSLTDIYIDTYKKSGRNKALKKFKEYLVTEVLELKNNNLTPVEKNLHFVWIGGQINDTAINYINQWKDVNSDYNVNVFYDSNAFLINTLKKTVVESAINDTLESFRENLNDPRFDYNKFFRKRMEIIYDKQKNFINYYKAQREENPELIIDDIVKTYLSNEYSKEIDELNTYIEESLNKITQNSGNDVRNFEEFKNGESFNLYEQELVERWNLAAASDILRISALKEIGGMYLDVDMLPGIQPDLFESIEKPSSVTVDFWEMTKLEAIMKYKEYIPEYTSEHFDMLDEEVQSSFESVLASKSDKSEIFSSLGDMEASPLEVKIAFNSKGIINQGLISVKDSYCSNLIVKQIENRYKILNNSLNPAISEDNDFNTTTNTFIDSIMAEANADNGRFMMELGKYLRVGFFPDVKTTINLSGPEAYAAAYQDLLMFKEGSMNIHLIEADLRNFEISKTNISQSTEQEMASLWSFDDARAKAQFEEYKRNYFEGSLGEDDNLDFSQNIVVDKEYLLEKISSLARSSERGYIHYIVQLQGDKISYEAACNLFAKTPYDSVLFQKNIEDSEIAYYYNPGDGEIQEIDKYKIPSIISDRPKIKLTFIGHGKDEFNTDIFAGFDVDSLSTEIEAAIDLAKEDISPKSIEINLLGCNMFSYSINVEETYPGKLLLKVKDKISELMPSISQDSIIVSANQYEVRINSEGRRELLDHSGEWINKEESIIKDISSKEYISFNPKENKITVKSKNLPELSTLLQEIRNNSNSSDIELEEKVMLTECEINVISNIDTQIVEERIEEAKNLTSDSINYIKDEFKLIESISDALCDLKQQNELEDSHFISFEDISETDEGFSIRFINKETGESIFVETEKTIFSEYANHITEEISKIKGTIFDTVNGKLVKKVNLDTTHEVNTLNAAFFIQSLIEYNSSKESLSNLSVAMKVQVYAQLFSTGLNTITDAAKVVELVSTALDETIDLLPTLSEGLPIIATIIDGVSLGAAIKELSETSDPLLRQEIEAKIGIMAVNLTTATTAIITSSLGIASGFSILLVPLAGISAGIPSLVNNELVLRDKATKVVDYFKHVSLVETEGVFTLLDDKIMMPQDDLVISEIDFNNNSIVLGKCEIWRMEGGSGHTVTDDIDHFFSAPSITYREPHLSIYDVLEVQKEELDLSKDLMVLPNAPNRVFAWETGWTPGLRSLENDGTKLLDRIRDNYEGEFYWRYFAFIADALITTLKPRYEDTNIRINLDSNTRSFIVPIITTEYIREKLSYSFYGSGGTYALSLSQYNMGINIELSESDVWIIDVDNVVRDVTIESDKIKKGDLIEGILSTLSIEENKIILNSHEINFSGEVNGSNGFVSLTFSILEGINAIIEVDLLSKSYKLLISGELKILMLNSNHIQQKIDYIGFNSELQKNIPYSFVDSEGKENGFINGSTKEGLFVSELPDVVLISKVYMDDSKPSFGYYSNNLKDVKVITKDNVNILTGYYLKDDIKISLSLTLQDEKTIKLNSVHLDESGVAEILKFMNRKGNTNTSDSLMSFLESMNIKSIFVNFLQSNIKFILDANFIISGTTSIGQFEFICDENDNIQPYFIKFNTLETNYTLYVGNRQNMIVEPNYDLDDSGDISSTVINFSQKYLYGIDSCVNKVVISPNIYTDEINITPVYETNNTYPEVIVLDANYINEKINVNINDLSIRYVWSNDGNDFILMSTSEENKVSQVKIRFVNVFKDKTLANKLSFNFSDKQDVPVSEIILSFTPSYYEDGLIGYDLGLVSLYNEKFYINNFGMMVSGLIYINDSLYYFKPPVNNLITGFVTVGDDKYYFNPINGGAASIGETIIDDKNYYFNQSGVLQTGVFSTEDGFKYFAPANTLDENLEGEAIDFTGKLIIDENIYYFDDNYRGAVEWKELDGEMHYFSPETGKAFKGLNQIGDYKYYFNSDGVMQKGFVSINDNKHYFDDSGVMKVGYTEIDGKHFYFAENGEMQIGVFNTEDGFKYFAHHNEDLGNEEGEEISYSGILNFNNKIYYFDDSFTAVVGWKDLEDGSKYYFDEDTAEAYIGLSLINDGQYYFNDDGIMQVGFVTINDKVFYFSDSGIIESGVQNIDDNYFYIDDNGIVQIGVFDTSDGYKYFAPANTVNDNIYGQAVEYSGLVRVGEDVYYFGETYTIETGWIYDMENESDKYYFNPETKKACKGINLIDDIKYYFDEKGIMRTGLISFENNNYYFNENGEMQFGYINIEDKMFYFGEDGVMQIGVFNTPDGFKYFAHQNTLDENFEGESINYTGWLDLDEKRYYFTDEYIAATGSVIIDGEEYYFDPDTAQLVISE
# PrP 5UTR single: prion 5' UTR mRNA inhibition, cherry-pick retest | shares compounds with PrP 5UTR inh | cell-based prion protein 5' UTR reporter, plate reader | inhibition, % at 2.5 µM | 48% of 1,100 active | AID 504592, 2011; in the data active = inhibition above about 54%
# * marks the source's active call; other numbers are inactive results; ? = inconclusive; · = not tested or not shown; ! = a repeat was not active. Most compounds without a hit are left out; they make up all but 0.53% or so of the library.
SMILES,Mtb BioA inh,PrP 5UTR inh,Yp Topo-I inh,TcdB inh,others
C[C@H](CO)N1C[C@H](C)[C@H](CN(C)S(C)(=O)=O)OCCCC[C@H](C)Oc2ccc(NC(=O)Nc3ccc(C(F)(F)F)cc3)cc2C1=O,-2,·,·,-1,
O=C(NC1=NCCS1)C1COc2ccccc2O1 (configuration not stated),-1,72*,-1,·,PrP 5UTR single=77*
COc1ccc(-c2cc3cc4c(cc3cn2)OCO4)cc1,-2,-7,-2,-1,
Cc1ccc(-c2cn3nc(C)c(C)nc3n2)cc1,-1,67*,5,·,PrP 5UTR single=65*
C[C@@H]1CN([C@@H](C)CO)C(=O)c2cc(-c3ccncc3)cnc2O[C@H]1CN(C)Cc1ccc(F)cc1,1,·,·,2,
CC(C)(C)c1ccc(C(=O)N2CCCCCC2=O)cc1,-1,59*,15,·,PrP 5UTR single=?
CN(CCc1ccccc1)C(=O)c1cccc(NC(=O)Cc2cccc(NC(=O)C3CCCN(C(=O)C4CC4)C3)c2)c1 (configuration not stated),-1,53*,14,1,PrP 5UTR single=-59
Cc1ccc(-n2cccn2)c([C@@H]2C[C@H]3CN(C)C(=O)[C@]34CCCN24)c1,·,67*,2,0,PrP 5UTR single=-14
Cc1noc(C)c1S(=O)(=O)Nc1cccc2c1O[C@H](CN(C)C(=O)NC1CCCCC1)[C@H](C)CN([C@H](C)CO)C2=O,-1,·,·,1,
O=C(C1CCOCC1)N1C[C@H]2[C@@H](c3ccccc31)[C@@H](CO)N2C(=O)c1ccccc1,-3,·,·,-2,
CC1CCCCN1CCCNC(=O)c1cc(Br)c(Br)[nH]1 (configuration not stated),·,82*,-6,·,PrP 5UTR single=6
Cc1cccc(C(=O)N(Cc2ccco2)c2c(N)n(Cc3ccccc3)c(=O)[nH]c2=O)c1,0,90*,3,-1,PrP 5UTR single=-46
CCC(=O)N1[C@H](CO)[C@@H](c2ccc(-c3ccc(C#N)cc3)cc2)C12CN(C(C)=O)C2,·,·,·,0,
Cc1nc2ccccc2nc1N1CCCCC1,-1,-25,2,·,
C[C@H](CO)N1C[C@H](C)[C@@H](CN(C)CC2CC2)Oc2cc(C#C[C@@H](C)O)ccc2S1(=O)=O,0,·,·,·,
CC(C)c1nnc(NC(=O)CSc2nnc(NC(=O)c3c(F)cccc3F)s2)s1,0,79*,-11,0,PrP 5UTR single=-2
CCN(C[C@H]1N[C@@](C)(C(=O)OC)[C@H]2C(=O)N(C)C(=O)[C@@H]12)C(=O)c1ccc(C(C)(C)C)cc1,1,58*,-7,2,PrP 5UTR single=-12
O=C(CCS(=O)(=O)Cc1ccccc1)N1CCN(c2ccccc2)CC1,·,-5,-2,·,
c1ccc2nc(-c3ccc(N4CCOCC4)cc3)ccc2c1,·,75*,-6,·,PrP 5UTR single=67*
CN(C(=O)CSc1nc(-c2ccc(F)cc2)cs1)C1CCS(=O)(=O)C1 (configuration not stated),0,-8,0,·,
COc1ccccc1[C@H]1C(c2cccc(Cl)c2)=NN(c2ccccc2)[C@@H]1CO,0,72*,-6,·,PrP 5UTR single=-5
COc1ccc(-c2cc3c(nn2)-c2ccccc2C3=O)cc1,0,63*,15,0,PrP 5UTR single=?
COc1ccc(CC(=O)OCC(=O)N2CCN(S(=O)(=O)c3ccc(C)cc3C)CC2)cc1,0,88*,33,0,PrP 5UTR single=-12
COc1ccc(CN(C)CC(=O)Nc2ccccc2C(F)(F)F)cc1,·,81*,18,1,PrP 5UTR single=-19
C[C@@H]1CN([C@H](C)CO)C(=O)c2cc(-c3ccc(F)cc3)cnc2O[C@H]1CN(C)C(=O)NC1CCCC1,3,·,·,0,
SMILES,Mtb BioA inh,PrP 5UTR inh,Yp Topo-I inh,TcdB inh,others
CC(C)(C)[C@@H]1C=C(C(=O)NCc2nc3ccccc3[nH]2)O[C@H](OCc2ccc(CO)cc2)C1,·,·,·,0,
CCCN1[C@H](C(=O)NCCOC)[C@@H](CO)[C@@H]2Cn3c(ccc(-c4cccc(C(=O)N(C)C)c4)c3=O)[C@@H]21,1,·,·,-1,
COc1cc(-c2noc(C)c2-c2ccc(N(C)C)nc2)cc(OC)c1OC,0,67*,21,3,PrP 5UTR single=90*
CO[C@H]1CN(C)C(=O)c2ccc(NC(C)=O)cc2OC[C@@H](C)N(C(=O)CC2CC2)C[C@H]1C,15,·,·,1,
O=C(O)CCCc1ccc2c(c1)CCc1ccccc1-2,0,65*,-10,1,PrP 5UTR single=75*
C=CCn1c(C)cc(C(=O)CN2C(=O)c3ccccc3S2(=O)=O)c1C,-1,92*,-4,·,PrP 5UTR single=92*
Cc1ccc(Nc2nnc(SCc3cc(=O)n4ccsc4n3)s2)c(C)c1,1,-2,-3,·,
O=C(Cc1ccccc1)NNc1ccc2ccccc2c1,·,-32,3,1,
CN(C)C(=O)c1cccc(-c2ccccc2[C@@H]2[C@@H](C#N)N(C(=O)C3CCCC3)[C@@H]2CO)c1,·,·,·,-1,
CC(C)NC(=O)N(C)C[C@H]1OCCCC[C@@H](C)Oc2ccc(NS(=O)(=O)c3cn(C)cn3)cc2C(=O)N([C@@H](C)CO)C[C@H]1C,1,·,·,-1,
COc1ccc2c3c(n(C)c2c1)[C@H](CO)N(C(=O)CN(C)C)CC31CCN(C(=O)NC(C)C)CC1,·,·,·,-6,
COC1C=CC=C(C)C(=O)NC2=CC(=O)C(N)=C(CC(C)CC(OC)C(O)C(C)C=C(C)C1OC(N)=O)C2=O (configuration not stated),·,76*,-2,2,PrP 5UTR single=82*
O=C1NC2C(=CC(O)C(O)C2O)c2cc3c(c(O)c21)OCO3 (configuration not stated),·,88*,-5,1,PrP 5UTR single=95*
CC(=O)OCC(=O)[C@@]1(O)CC[C@H]2[C@@H]3CCC4=CC(=O)CC[C@]4(C)[C@H]3[C@@H](O)C[C@@]21C,0,65*!,-3,-4,PrP 5UTR single=-13
O=C(Nc1ccc(F)cc1)N1C[C@H]2[C@@H](c3ccccc31)[C@@H](CO)N2C(=O)c1ccccc1F,-6,·,·,-1,
O=C(CCNS(=O)(=O)c1ccc(OC(F)(F)F)cc1)N1CCCC1,-1,-14,2,-2,
Cc1onc(-c2ccccc2)c1C(=O)NCc1ccco1,-1,-32,7,·,
CCOC(=O)c1ccc(NC(=O)Nc2ccc(Cl)cn2)cc1,·,-27,-7,1,
Cc1ccc(-c2nc3cc(N)ccc3o2)c(C)c1,1,-33,-1,·,
Cc1nn(CCCC(=O)Nc2cccnc2Cl)c(C)c1[N+](=O)[O-],1,52*,1,1,PrP 5UTR single=-10
COCCNC(=O)C[C@@H]1CC[C@H]2[C@@H](COc3ccc(NC(=O)COC)cc3C(=O)N2C)O1,-2,·,·,-1,
COC(=O)C1=C(c2ccccc2OCc2ccccc2)C[C@@H]2CC[C@H]1N2C(=O)NCCc1ccc(F)cc1,2,58*,23,3,PrP 5UTR single=2
N[C@@H](Cc1ccccc1)C(=O)N1C[C@H]2C[C@@H](C1)c1cccc(=O)n1C2,0,67*,4,-3,PrP 5UTR single=-12
CN1CCN(C(=O)c2ccc3c(=O)n(Cc4ccco4)c(=S)[nH]c3c2)CC1,0,-24,3,·,
O=C1C(=C2SCCCS2)CC/C1=C\c1ccc(F)cc1,·,84*,-6,·,PrP 5UTR single=84*
Clc1ccc(-c2nc3cnccn3c2Nc2ccc3c(c2)OCO3)cc1,12,4,6,0,
Cc1ccc(NNC(=O)c2c(C)noc2C)cc1Cl,·,-9,2,-1,
CN(C)c1ccc(C(=O)NCc2ccc3c(c2)OCO3)cc1,-1,-7,2,1,
